Assay results taken from PubChem BioAssay (NCATS).
Results filed as inconclusive are left out. The source made the active and inactive calls. Unless noted, calls follow the shape of the dose curve; as a rule, active = well fitted curve in the direction sought with a large enough effect; inconclusive = small, poorly fitted or top-dose-only effect, or another doubt; inactive = no such curve, though single readings can be large; an effect the other way counts as inactive or inconclusive.

Columns and labels:
[1] = Quantitative high throughput screen for delayed death inhibitors of the malarial parasite plastid, 96 hour incubation (AID 488745); also: potency is read from the fitted curve at half-maximal effect; nearly all actives have a fitted effect of over 70% in size
Outline: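 Two-generation (96 h) exposure of luciferase-reporter P. falciparum in erythrocytes, 2% hematocrit, 0.1% parasitemia final, 37 C, 5% CO2, RPMI 1640 with 0.5% Albumax. Growth inhibition scored by reduced luminescence.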

[2] = Quantitative high throughput screen for delayed death inhibitors of the malarial parasite plastid, 48 hour incubation (AID 488752); also: potency is read from the fitted curve at half-maximal effect; nearly all actives have a fitted effect of over 65% in size
Outline: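 Cultures: infected erythrocytes at final 2% hematocrit and 0.1% parasitemia in Albumax-supplemented RPMI. Parasites express integrated firefly luciferase. Incubation with compound lasts 48 h before luminescent detection of remaining reporter activity.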

[3] = Inducers of the Endoplasmic Reticulum Stress Response (ERSR) in human glioma: Validation (AID 504836)
Outline: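 Stably transfected U87-MG human glioma cells carrying a GRP78-based luminescent sensor were seeded at 1000 cells/well, pin-dosed with compounds and incubated 16 h. Luciferase reagent was then added, and end-point luminescence was read after 10 min at room temperature.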

[4] = qHTS for Inhibitors of the Functional Ribonucleoprotein Complex (vRNP) of Lassa (LASV) Arenavirus: LASV Primary Screen - GLuc reporter signal (AID 1347082; calls by dose curve; tested in HEK293 reporter line; also: nearly all actives have a fitted effect of over 60% in size)
[5] = qHTS for Inhibitors of the Functional Ribonucleoprotein Complex (vRNP) of Lassa (LASV) Arenavirus: Viability assay - alamar blue signal for LASV Primary Screen (AID 1347083; calls by dose curve; tested in HEK293 reporter line; also: nearly all actives have a fitted effect of over 80% in size)
[6] = qHTS for Inhibitors of the Functional Ribonucleoprotein Complex (vRNP) of Lymphocytic Choriomeningitis Arenaviruses (LCMV): Viability assay - alamar blue signal for LCMV Primary Screen (AID 1347085; calls by dose curve; tested in HEK293 reporter line; also: nearly all actives have a fitted effect of over 80% in size)
[7] = molecular target: Nucleoprotein (Lymphocytic choriomeningitis virus (strain Armstrong)) (UniProt P09992); test: qHTS for Inhibitors of the Functional Ribonucleoprotein Complex (vRNP) of Lymphocytic Choriomeningitis Arenaviruses (LCMV): LCMV Primary Screen - GLuc reporter signal (AID 1347086; calls by dose curve; also: nearly all actives have a fitted effect of over 70% in size)
[8] = molecular target: Alpha-galactosidase (Coffea arabica) (UniProt Q42656); test: Counterscreen for Glucocerebrosidase Inhibitors: qHTS Assay for Coffee Bean alpha-Galactosidase at pH 4.5 (AID 957)
Outline: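 Quantitative HTS of compounds (0.7 nM to 77 uM) against coffee bean alpha-galactosidase at pH 4.5, measuring 4-methylumbelliferone fluorescence released from 80 uM substrate.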

[9] = molecular target: Alpha-galactosidase (Coffea arabica) (UniProt Q42656); test: Counterscreen for Glucocerebrosidase Inhibitors: qHTS Assay for Coffee Bean alpha-Galactosidase at pH 5.9 (AID 998)
Outline: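 In 50 mM citric acid pH 5.9 with 0.005% Tween-20, coffee bean enzyme hydrolyses 80 uM 4-MU alpha-D-galactopyranoside over 20 min at RT. Activity is normalized to controls; AC50 comes from Hill-modelled concentration-response data.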

[10] = Validation screen for inhibitors of Lassa infection (AID 463096; calls by dose curve; also: potency is read from the fitted curve at half-maximal effect)
[11] = molecular target: M-phase phosphoprotein 8 (Homo sapiens) (UniProt Q99549); test: qHTS Validation Assay for Inhibitors for MPP8 Chromodomain Interactions with Methylated Histone Tails (AID 488949);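 also: AlphaScreen signal from MPP8 chromodomain bound to biotinylated H3K9me3 peptide; top concentration of the series differs between compounds; nearly all actives have a fitted effect of over 55% in size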
Outline: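 AlphaScreen read-out: streptavidin donor and nickel chelate acceptor beads (final 10 ug/mL), 30 min in the dark at RT. Complex of 50 nM MPP8 and 50 nM b-H3(1-18)K9me3 peptide had been exposed to compounds for 30 min beforehand.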

[12] = molecular target: Arylsulfatase A (Homo sapiens) (UniProt P15289); test: qHTS screen for enhancers of Arylsulfatase A (ASA1): LOPAC Validation Assay (AID 720538)
Outline: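 Read-out: fluorescence at Ex=525/Em=598 nm after 1N NaOH final stop. Patient fibroblasts carrying ASA-I179S had 48h compound exposure, then 14h room-temperature pNCS hydrolysis (0.5mM final) in lysis buffer. Signal increase = enhanced activity.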

[13] = molecular target: Flap endonuclease 1 (Homo sapiens) (UniProt P39748); test: qHTS Validation Assay for the Inhibitors of Human Flap endonuclease 1 (FEN1) (AID 488816)
Outline: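 Steps: add FEN1 (10 nM reagent) or buffer only; pin compounds; hold 15 min at room temperature; start with substrate, 50 nM final; read at 0 and 15 min; correct, normalize and fit a four-parameter Hill curve.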

[14] = molecular target: Chromobox protein homolog 1 (Homo sapiens) (UniProt P83916); test: qHTS Validation Assay for Inhibitors of HP1-beta Chromodomain Interactions with Methylated Histone Tails (AID 488953);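 also: loss of AlphaScreen luminescence from HP1-beta binding biotinylated H3K9me3 peptide; nearly all actives have a fitted effect of over 50% in size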
Outline: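 Compounds pinned into a preassembled complex of HP1-beta and trimethyl-K9 histone H3(1-18) biotin peptide (50 nM each; PBS pH 7.4, 0.01% Tween-20). After 30 min, bead-based AlphaScreen detection followed.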

[15] = qHTS profiling of the MIPE4 collection as inhibitors of Plasmodium falciparum (DD2) proliferation (AID 743345; call rule not given here); conditions: P. falciparum Dd2 in erythrocytes, SYBR Green DNA, 72 h; at 28.5 µM (top of the series) unless noted
Outline: (§1)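 Parasite DNA was quantified by SYBR Green I fluorescence (ex 485, em 535 nm) after overnight lysis in saponin/Triton buffer at room temperature. Cultures at 0.3% parasitemia and 2.5% hematocrit were first exposed to compound for 72 h at 37 C; signals were normalised to artemisinin (0.29 uM) and vehicle wells.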

[16] = qHTS profiling of the MIPE4 collection as inhibitors of Plasmodium falciparum (HB3) proliferation (AID 743347; call rule not given here); conditions: P. falciparum HB3 in erythrocytes, SYBR Green DNA, 72 h; at 28.5 µM (top of the series) unless noted
Outline: as §1

Sequence of Nucleoprotein (Lymphocytic choriomeningitis virus (strain Armstrong)) (P09992 whole entry, looked up): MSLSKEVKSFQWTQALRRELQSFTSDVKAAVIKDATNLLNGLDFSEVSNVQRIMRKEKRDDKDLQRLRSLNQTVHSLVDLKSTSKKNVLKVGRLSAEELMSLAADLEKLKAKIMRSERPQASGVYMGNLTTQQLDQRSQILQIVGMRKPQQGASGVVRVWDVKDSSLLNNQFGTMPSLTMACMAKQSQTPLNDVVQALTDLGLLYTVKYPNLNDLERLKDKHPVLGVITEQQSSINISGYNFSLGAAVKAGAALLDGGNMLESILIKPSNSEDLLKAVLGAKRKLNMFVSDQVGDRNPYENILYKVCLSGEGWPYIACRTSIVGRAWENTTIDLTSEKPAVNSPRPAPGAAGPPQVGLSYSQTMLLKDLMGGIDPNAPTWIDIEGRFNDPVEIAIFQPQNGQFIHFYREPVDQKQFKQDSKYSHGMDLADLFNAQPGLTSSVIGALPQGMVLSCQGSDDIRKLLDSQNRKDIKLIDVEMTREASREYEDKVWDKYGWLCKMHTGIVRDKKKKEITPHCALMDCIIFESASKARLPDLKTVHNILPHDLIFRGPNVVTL
Sequence of Alpha-galactosidase (Coffea arabica) (Q42656 whole entry, looked up): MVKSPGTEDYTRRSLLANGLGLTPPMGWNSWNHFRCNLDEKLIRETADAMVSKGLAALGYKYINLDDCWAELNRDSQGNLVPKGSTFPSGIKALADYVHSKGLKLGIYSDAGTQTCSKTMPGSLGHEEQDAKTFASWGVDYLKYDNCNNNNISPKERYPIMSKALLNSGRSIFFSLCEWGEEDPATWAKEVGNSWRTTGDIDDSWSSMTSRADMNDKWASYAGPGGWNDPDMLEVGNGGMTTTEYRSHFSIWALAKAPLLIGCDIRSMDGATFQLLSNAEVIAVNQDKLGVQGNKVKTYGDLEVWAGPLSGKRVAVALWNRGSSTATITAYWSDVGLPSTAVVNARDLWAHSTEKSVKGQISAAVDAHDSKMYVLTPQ
Sequence of Arylsulfatase A (Homo sapiens) (P15289 whole entry, looked up): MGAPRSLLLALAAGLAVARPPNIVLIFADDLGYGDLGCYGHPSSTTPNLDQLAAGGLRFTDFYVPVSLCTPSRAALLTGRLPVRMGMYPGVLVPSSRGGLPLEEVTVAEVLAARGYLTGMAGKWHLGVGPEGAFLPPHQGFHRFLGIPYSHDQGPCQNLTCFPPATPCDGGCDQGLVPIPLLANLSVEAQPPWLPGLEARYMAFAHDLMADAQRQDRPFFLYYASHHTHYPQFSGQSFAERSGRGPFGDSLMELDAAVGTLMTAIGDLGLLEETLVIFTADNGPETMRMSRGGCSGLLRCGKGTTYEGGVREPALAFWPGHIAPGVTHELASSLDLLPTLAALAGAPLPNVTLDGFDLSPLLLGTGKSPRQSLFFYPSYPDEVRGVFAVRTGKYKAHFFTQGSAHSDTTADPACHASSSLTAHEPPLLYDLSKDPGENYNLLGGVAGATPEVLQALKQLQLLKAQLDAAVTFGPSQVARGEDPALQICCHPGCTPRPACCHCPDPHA
Sequence of Flap endonuclease 1 (Homo sapiens) (P39748 whole entry, looked up): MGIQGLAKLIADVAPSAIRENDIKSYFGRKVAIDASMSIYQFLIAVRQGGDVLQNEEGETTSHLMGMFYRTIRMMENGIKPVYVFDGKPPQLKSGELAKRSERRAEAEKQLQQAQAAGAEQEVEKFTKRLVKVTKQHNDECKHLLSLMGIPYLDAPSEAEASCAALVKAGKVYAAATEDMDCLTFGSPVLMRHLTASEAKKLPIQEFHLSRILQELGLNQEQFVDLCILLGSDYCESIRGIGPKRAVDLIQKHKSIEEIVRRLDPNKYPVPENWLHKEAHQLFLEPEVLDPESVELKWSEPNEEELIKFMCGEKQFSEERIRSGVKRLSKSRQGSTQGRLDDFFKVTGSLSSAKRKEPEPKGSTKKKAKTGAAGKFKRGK
Sequence of M-phase phosphoprotein 8 (Homo sapiens) (Q99549 whole entry, looked up): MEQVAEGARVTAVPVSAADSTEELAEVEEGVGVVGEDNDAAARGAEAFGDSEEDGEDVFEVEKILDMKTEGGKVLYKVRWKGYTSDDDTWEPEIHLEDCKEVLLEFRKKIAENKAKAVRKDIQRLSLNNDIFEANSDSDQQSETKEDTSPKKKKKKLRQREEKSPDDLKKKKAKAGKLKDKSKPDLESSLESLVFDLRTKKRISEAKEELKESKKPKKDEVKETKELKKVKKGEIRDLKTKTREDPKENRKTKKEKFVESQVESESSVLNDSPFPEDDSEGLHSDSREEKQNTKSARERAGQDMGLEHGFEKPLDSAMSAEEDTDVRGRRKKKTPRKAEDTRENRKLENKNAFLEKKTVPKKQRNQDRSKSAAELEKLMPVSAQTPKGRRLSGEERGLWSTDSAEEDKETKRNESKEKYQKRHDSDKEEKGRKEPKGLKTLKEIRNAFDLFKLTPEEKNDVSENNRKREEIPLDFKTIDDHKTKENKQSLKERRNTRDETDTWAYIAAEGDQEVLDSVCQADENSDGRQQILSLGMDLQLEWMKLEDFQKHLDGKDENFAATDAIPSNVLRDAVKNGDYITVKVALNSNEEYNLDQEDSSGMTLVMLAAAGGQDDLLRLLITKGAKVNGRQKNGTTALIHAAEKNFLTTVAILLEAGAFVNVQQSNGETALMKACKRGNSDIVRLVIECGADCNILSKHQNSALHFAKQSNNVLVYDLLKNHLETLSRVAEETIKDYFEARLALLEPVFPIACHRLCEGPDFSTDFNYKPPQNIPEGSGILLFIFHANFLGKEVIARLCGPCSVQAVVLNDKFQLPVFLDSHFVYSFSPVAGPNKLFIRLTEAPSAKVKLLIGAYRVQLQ
Sequence of Chromobox protein homolog 1 (Homo sapiens) (P83916 whole entry, looked up): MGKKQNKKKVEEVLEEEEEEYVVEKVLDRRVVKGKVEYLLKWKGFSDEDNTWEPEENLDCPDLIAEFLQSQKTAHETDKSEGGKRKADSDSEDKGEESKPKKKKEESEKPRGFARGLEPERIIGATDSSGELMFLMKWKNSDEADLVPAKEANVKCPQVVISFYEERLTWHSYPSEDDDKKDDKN

CN1CCc2cccc3c2C1Cc1ccc(O)c(O)c1-3 (stereo not given)
active: Potency [1] 2.94 µM | Potency [2] 3.7 µM
inactive: outcome [3] | Potency [4] | Potency [5] | Potency [6] | Potency [7]

O=C(O)/C(=C/c1c(C(=O)O)[nH]c2cc(Cl)cc(Cl)c12)c1ccccc1
inactive: outcome [8] | outcome [9] | Potency [10] | Potency [4] | Potency [5] | Potency [6] | Potency [7]

N#C/C(=C\c1c[nH]c2ccccc12)C(=O)c1ccc(O)c(O)c1
inactive: outcome [8] | outcome [9] | Potency [10] | outcome [3] | Potency [4] | Potency [5] | Potency [6] | Potency [7]

COC(=O)c1c(C)[nH]c(C)c1C(=O)c1ccccc1Cc1ccccc1
inactive: outcome [8] | outcome [9] | Potency [10] | outcome [3] | Potency [4] | Potency [5] | Potency [6] | Potency [7]

O=c1[nH]c2cc(C(F)(F)F)ccc2n1-c1cc(C(F)(F)F)ccc1O
inactive: outcome [8] | outcome [9] | Potency [10] | Potency [4] | Potency [5] | Potency [6] | Potency [7]

c1ccc2c(c1)CCC[C@H]2Nc1nc2ccccc2[nH]1
inactive: outcome [3] | Potency [4] | Potency [5] | Potency [6] | Potency [7]

NC(N)=NCCCCN=C(N)N
inactive: outcome [8] | outcome [9] | Potency [10] | outcome [3] | Potency [4] | Potency [5] | Potency [6] | Potency [7]

CCn1c(=O)[nH]c2cc(Cl)c(Cl)cc21
inactive: outcome [8] | outcome [9] | Potency [10] | Potency [4] | Potency [5] | Potency [6] | Potency [7]

C[C@@H](NC(=O)/C(C#N)=C/c1ccc(O)c(O)c1)c1ccccc1
inactive: outcome [8] | outcome [9] | Potency [10] | outcome [3] | Potency [4] | Potency [5] | Potency [6] | Potency [7]

C[C@]12C=CC(=O)C=C1CC[C@@H]1C2=CC[C@]2(C)[C@@H](C(=O)CN3CCN(c4cc(N5CCCC5)nc(N5CCCC5)n4)CC3)CC[C@@H]12
inactive: Potency [11] | outcome [3] | Potency [12] | Potency [4] | Potency [5] | Potency [6] | Potency [7]

O=C(O)c1cc(=O)c2c(Cl)cc(Cl)cc2[nH]1
inactive: outcome [8] | outcome [9] | Potency [10] | Potency [4] | Potency [5] | Potency [6] | Potency [7]

COc1ccccc1N1CCN(CCCCNC(=O)c2ccc3ccccc3c2)CC1
inactive: outcome [8] | outcome [9] | Potency [4] | Potency [5] | Potency [6] | Potency [7]
active: Potency [10] 11.2 µM

c1ccc(C(NCc2cccnc2)(c2ccccc2)c2ccccc2)cc1
inactive: outcome [3] | Potency [4] | Potency [5] | Potency [6] | Potency [7]

O=C(O)CC1CC(c2ccccc2)=NO1 (stereo not given)
inactive: Potency [13] | outcome [3] | Potency [12] | Potency [4] | Potency [5] | Potency [6] | Potency [7]

COc1ccc(CCn2nnnc2C2(c3ccc(C)cc3)CC2)cc1
inactive: outcome [3] | Potency [4] | Potency [5] | Potency [6] | Potency [7]

Nc1c(S(=O)(=O)O)cc(Nc2ccc(Nc3nc(Cl)nc(Nc4ccc(S(=O)(=O)O)cc4)n3)c(S(=O)(=O)O)c2)c2c1C(=O)c1ccccc1C2=O
inactive: outcome [8] | outcome [9] | Potency [10] | outcome [3] | Potency [4] | Potency [5] | Potency [6] | Potency [7]

N[C@@H](CCC(=O)N[C@H](CSN=O)C(=O)NCC(=O)O)C(=O)O
inactive: outcome [3] | Potency [4] | Potency [5] | Potency [6] | Potency [7]

CC1(C)CCC=[N+]1[O-]
inactive: outcome [8] | outcome [9] | Potency [10] | Potency [4] | Potency [5] | Potency [6] | Potency [7]

Clc1ccc(N2CCN(Cc3c[nH]c4ncccc34)CC2)cc1
inactive: outcome [8] | outcome [9] | Potency [10] | Potency [4] | Potency [5] | Potency [6] | Potency [7]

N#C/C(=C\c1ccc(O)c(O)c1)C(=O)NCCCc1ccccc1
inactive: outcome [8] | outcome [9] | Potency [10] | Potency [4] | Potency [5] | Potency [6] | Potency [7]

CCCn1c(=O)c2c(ncn2C)n(CCC)c1=O
inactive: outcome [8] | outcome [9] | Potency [10] | Potency [4] | Potency [5] | Potency [6] | Potency [7]

Nc1ccc(-c2ccc3ccccc3n2)cc1
inactive: outcome [8] | outcome [9] | Potency [10] | Potency [4] | Potency [5] | Potency [6] | Potency [7]

C[N+](C)(C)CC=O
inactive: outcome [8] | outcome [9] | Potency [10] | Potency [4] | Potency [5] | Potency [6] | Potency [7]

CN[C@H](CC(C)C)C(=O)N[C@H]1C(=O)N[C@@H](CC(N)=O)C(=O)N[C@@H]2C(=O)N[C@H]3C(=O)N[C@H](C(=O)N[C@H](C(=O)O)c4cc(O)cc(O)c4-c4cc3ccc4O)[C@H](O)c3ccc(c(Cl)c3)Oc3cc2cc(c3O[C@@H]2O[C@H](CO)[C@@H](O)[C@H](O)[C@@H]2O[C@H]2C[C@](C)(N)[C@H](O)[C@H](C)O2)Oc2ccc(cc2Cl)[C@H]1O
inactive: Potency [13] | Potency [14] | outcome [3] | Potency [4] | Potency [5] | Potency [6] | Potency [7]
704%: growth, % of control [16]
104%: parasite growth remaining, % of DMSO control (lower = more inhibition) [15]

Nc1ncnc2c1ncn2[C@@H]1O[C@H](COP(=O)(O)CP(=O)(O)OP(=O)(O)O)[C@@H](O)[C@H]1O
inactive: Potency [11] | outcome [3] | Potency [4] | Potency [5] | Potency [6] | Potency [7]

Cn1cnc2c(NCc3ccccc3)nc(NCCO)nc21
inactive: outcome [8] | outcome [9] | Potency [10] | Potency [4] | Potency [5] | Potency [6] | Potency [7]

N[C@@H](Cc1ccc(O)c(I)c1)C(=O)O
inactive: outcome [8] | outcome [9] | Potency [10] | outcome [3] | Potency [4] | Potency [5] | Potency [6] | Potency [7]

NCCSSCCN
inactive: outcome [8] | outcome [9] | Potency [10] | Potency [4] | Potency [5] | Potency [6] | Potency [7]

Cn1c(=O)[nH]c2ncn(C)c2c1=O
inactive: outcome [8] | outcome [9] | Potency [10] | Potency [4] | Potency [5] | Potency [6] | Potency [7]

Ic1ccc(N2CCN(Cc3c[nH]c4ncccc34)CC2)cc1
inactive: outcome [8] | outcome [9] | Potency [10] | outcome [3] | Potency [4] | Potency [5] | Potency [6] | Potency [7]

NC[C@@H]1O[C@H](c2ccccc2)Cc2c1ccc(O)c2O
inactive: outcome [3] | Potency [4] | Potency [5] | Potency [6] | Potency [7]

CN1Cc2sccc2C(c2ccc(O)c(O)c2)C1 (stereo not given)
inactive: outcome [3] | Potency [4] | Potency [5] | Potency [6] | Potency [7]

Nc1nc(SCc2ccc([N+](=O)[O-])cc2)c2ncn([C@@H]3O[C@H](CO)[C@@H](O)[C@H]3O)c2n1
inactive: outcome [3] | Potency [4] | Potency [5] | Potency [6] | Potency [7]

Nc1ncnc2c1c(I)cn2[C@@H]1C[C@H](N)[C@@H](O)[C@H]1O
inactive: outcome [3] | Potency [4] | Potency [5] | Potency [6] | Potency [7]

C[C@H]1O[C@@H](n2cc(F)c(=O)[nH]c2=O)[C@H](O)[C@H]1O
inactive: outcome [3] | Potency [4] | Potency [5] | Potency [6] | Potency [7]

CN(C)CCCO[C@@H]1[C@H]2OC(C)(C)O[C@H]2O[C@@H]1[C@H](O)CO
inactive: outcome [3] | Potency [4] | Potency [5] | Potency [6] | Potency [7]
